# Hit rate of the full screen: of about 53,000 sequences, about 3,700 (7%) were called active. Shown is part of a subset that was picked to be rich in actives. A number with no mark means an inactive call.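 Rule for the calls: active = gene knockdowns whose robust z-score for IL-1 alpha signal is at least 2 or at most -2, so actives lie on both sides; inactive = the rest.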
# Experiment: Components of the Cytosolic LPS Sensing Pathway: Gene Identification via Genome-wide siRNA Screen;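 note: robust z of the log signal after scaling to non-targeting control siRNA wells of the plate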
# Conditions: RAW264.7 macrophages, IL-1a HTRF, actives lie on both sides, screened at 100 nM (by protocol), cells primed 5 h with Pam3CSK4 first
# Summary of the method: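 Knockdown: 100 nM siRNA, 48h, RAW264.7. Stimulation: Pam3CSK4 5 h, then LipidA via TransIT-TKO 24 h. Output: supernatant IL-1a HTRF, negative-control-normalized, log robust z-score; viability by CellTiter-Glo.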
row,Sequence,z-score
1,GCAGGUGAGAAAGUAUAAGTT against Mro,-1.09
2,GGACAUUCUGCUACACAAGTT against Bsx,2.63 (active)
3,GCUAUAGGGACCUCUGUCATT against Cdh5,-2.72 (active)
4,CCUUUUACACUCUAGUAUGTT against Ptger4,-0.349
5,GGUGUUAGAUUCUUUGUAATT against Cst6,2.04 (active)
6,GGGUUUCUAUGAAGAGAUCTT against Fhod1,-0.624
7,CCCAGAUUACCGUAAGCGATT against Jup,0.264
8,GGGACAAGUUGGAUUCUUGTT against Polr1e,-0.96
9,GGACAACGAGUGUCUGGGUTT against Cx3cr1,4.8 (active)
10,CGAGAGAAGCCCAUCAUCATT against Nrg4,1
11,GCUGGUGGCAAUCAGAAAATT against Nppc,0.121
12,CCCACUUUCUUUGAUAACUTT against Bcl2l11,0.585
13,CGCGCAGAUGCACCAGAUUTT against 2610028H24Rik,1.12
14,GGCACGUUAUGAAGACCAGTT against Ttc6,1.49
15,GCUAAAAGGCUACGGGAGUTT against Bhlhe23,-0.266
16,CGCAAGGACCGAUCUGAUGTT against Rnps1,-2.41 (active)
17,GUUUCUGGAGACGGUGGAGTT against Rpl10a,1.74
18,CCCUAGACUUGAGAGUUUUTT against Eif2s1,1.29
19,CGUGUUGUACUACGUAUAUTT against Abtb1,-0.172
20,GGAAGAGAAAGCAAAGUCATT against Ddx19a,-0.43
21,GGAAAAUGUUGAAGUGGAATT against Ndufa5,-0.805
22,CGAAAUCUUUUCUAACCACTT against Drd4,6.59 (active)

row,Sequence,z-score
1,GGAGAUCUAUGACAAGAAATT against Idh1,-0.376
2,GCUGUUGUAACCAUAACAGTT against Ntsr1,0.439
3,GGAGAUGAAAUCUACAAAUTT against Igfbp1,-0.592
4,GGAAAACAACACGAUGAAATT against Tex13b,-1.72
5,GGAAAAAAUCUGCAUCCGATT against Neu1,-0.415
6,GGAACAUAUGCAGAAUUUATT against Adgrb3,0.509
7,GGGCAUUAAGACAAAGAGUTT against Fam3c,0.769
8,GCCAGCAUAAAUAUACUUUTT against Apol10a,-0.0597
9,GCCAGGAGUCCUUUAGGAATT against Tmem159,-0.184
10,GGCGGUGUUUUACUACAAGTT against Capn7,3.99 (active)
11,GCUAAUUCCAAGAAAGAAGTT against Lifr,-0.326
12,GGAAUACUCCAGUAUCUCCTT against 9130401M01Rik,-0.753
13,GGCCGUUCAUUUCCUCAUCTT against Galr2,-0.359
14,GGAAUGGUAAUGCUAUUGGTT against Tmem39a,0.169
15,GCGCGAUUCAGAGGUUUCATT against Raver2,0.238
16,GGGCUACAUUCCUUCCAAUTT against Frk,5.59 (active)
17,GGGCAUGUGAAGAUGUGCGTT against Map2k3,-0.272
18,GGAUCAUUCGGACAAAAGUTT against Pax5,-1.31
19,GGAAGAAGACUCAGAAAGUTT against Prkag2,1.43
20,GGAAACAGCAUCAUCAUGUTT against Snrpg,-2.28 (active)
21,CGGUACUAAACAUUACCUCTT against Olfr633,0.957
22,GGCCAUCUCUUCUACUGUATT against Glt28d2,0.0935

row,Sequence,z-score
1,CACCGUAAUAAUCACACUATT against Zfp667,-0.854
2,GCCUGUCAACUACCCAUAUTT against Ergic3,-1.13
3,GGGAAUGACAGAAAUAUAATT against Golm1,0.923
4,GGAUAUACAUGGUCUGUUUTT against Naip5,0.318
5,GGCAUCUGAGCUGAGGAUUTT against Gem,-0.295
6,GGAGAUAUUAUUGUUCAGATT against Cemip2,-0.337
7,GCGUAUUACACCCUUGGAATT against Terf1,-0.462
8,GUUACCUCGUGGAAAGCAUTT against Vmn1r43,-0.345
9,GCCAUCAACAGCAUUUACATT against Glt8d2,-0.455
10,GGUAUUAGAAAUCCUGAUCTT against Pias2,-0.716
11,GGUAUUUAUGAAGCACACATT against Clcn3,0.451
12,CCUGUAGGUGGAAUAAACATT against Awat2,-2.28 (active)
13,GCGAUUGUGCUUUUGAGCCTT against Tanc2,1.97
14,GGAUGCUCAUGCUAAGCAGTT against Krt7,0.547
15,GGUGCUUAUAUUGCUUCCCTT against Psmb5,-0.147
16,GGAGUUUACGGCUAUUGACTT against Adap2,-0.884
17,GGCUGCUGUUAACAAGCUGTT against Wdr13,-2.41 (active)
18,GCUCACCUUUCUUGAGAAATT against 4930579C12Rik,-0.179
19,GGAGCUAAACUCCUUGAAGTT against Slc22a4,2.07 (active)
20,GGAACUUUUGGCCAGCAAGTT against Opa1,1.59
21,GCUCAAAUAACUCCACCACTT against Pola1,-1.73
22,CCAGGAAUCUAGAUAAUAGTT against BC031181,-1.05

row,Sequence,z-score
1,GCCUCAUCAAUCCACUGCATT against Mtss2,-0.956
2,GGGUUGUGGCUGCUACUAUTT against Pira2,2.18 (active)
3,CCAAAUUAUCACCCUGUUCTT against Olfr763,-0.0232
4,GAGUGAGCAAAUACCAGUUTT against 1700001J03Rik,2.52 (active)
5,CCGAUGACGAACAGUUUGATT against Eif4ebp3,2.08 (active)
6,GGUGGAUGUCUUCUUCAACTT against Gata2,0.697
7,GGACACCACCAAUCUUGACTT against Arsg,-1.57
8,CGCAGAUCAAUUUUCAUAGTT against Kif2a,0.471
9,GGAUGCCUUGAAGAAAUUATT against Olfr1044,1.34
10,CCAUCCAUAUGAACUAUGATT against Slc30a4,-1.5
11,GCUUCAUCCUAGCGGUUUGTT against Dad1,-0.899
12,GGAGUUCAGGUAUCCCUGATT against Nomo1,-0.109
13,GGCGAACAUGCACUUUCACTT against Gramd3,-1.28
14,CGCACACAGUCGUAUGUACTT against Ryr1,-1.21
15,GGUGAUUCACAUAACAGGCTT against Npas3,2.05 (active)
16,GGAUAAAUGCCAUUUUGGATT against Cpeb1,-0.664
17,GCAUCAUACUGACCUGAGATT against Gml2,-1.25
18,GGUAGAUGAACUUUAAAGATT against Syt13,-0.846
19,GGACCAUCUCUGAUGAACCTT against Fhdc1,0.439
20,CCCUGGGUGUACAAGUCCUTT against Slc25a41,-0.084
21,GCUCCUAAUGAAAUGGUUUTT against Kif2a,1.41
22,GGAGCCAAGUGUGAUUACATT against Pias3,6.29 (active)

row,Sequence,z-score
1,GGAUAAGAGAAAAACAGAATT against Ect2,0.141
2,GGAAUACAUAGCACACGGUTT against Apba2,1.06
3,GAGCAAUGAGCAGAGAUUCTT against H2-D4,1.93
4,GGUAUUAUGAGACAGGAAGTT against Pax5,-1.61
5,GGGAUCAGAAAAGUUAACATT against Acaca,0.785
6,GGUGUCUGGUUCAUAAAGGTT against Lcn4,-0.344
7,GGCAACAUCACUGAGUAUCTT against Glg1,0.57
8,GGUACUGGCAUGGUGACAATT against Mmp11,-2.52 (active)
9,GGCGGUUUUAGUGAAUAACTT against Golm1,2.17 (active)
10,GGAGGUGACCUGUAAUCCCTT against Msmb,0.0151
11,CGCGUAGAUAAGAAGUAUUTT against Anks1,0.181
12,GGGUUCUGUGUAAAUGUAUTT against Gzma,0.203
13,GGUAUGAGCUGAUCAAGUATT against Slc27a2,1.67
14,CCCAUCCAAUAAGCAAUUGTT against Lpcat2,-0.696
15,GGAUGCAUGGCUCAAUAUUTT against Olfr1164,2.01 (active)
16,GGCCUAUUUGUUUUUGAAATT against Mthfd2,1.45
17,GCGUGUCUUGCUCUUUUGATT against Usp22,-1.21
18,GCUAAUAAUGGUCAAAGCCTT against Prrt3,-0.963
19,GGGAUGCUGUCUUCUGUCATT against Prex1,-3.39 (active)
